Experimental data reported in PubChem BioAssay (NCI).
The panel holds about 79,000 compounds, 15% with a hit somewhere; the sample as a whole holds those more often. Cut-off read from the data, not from the text of the source: active = growth inhibition above about 70%; inactive = the rest.

Columns and labels:
[1] = NCI Yeast Anticancer Drug Screen. Data for the rad50 strain (AID 155);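 note: 0% = growth of vehicle-only cultures of the same strain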; conditions: S. cerevisiae rad50 strain growth inhibition, hits give high values; at 50.0 µM unless noted
Summary of the method: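 Genetically altered yeast (DNA repair pathway); compound treatment; growth inhibition vs vehicle ctrl.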

[2] = NCI Yeast Anticancer Drug Screen. Data for the mec2-1 strain (AID 157); conditions: S. cerevisiae mec2-1 strain, hits give high values; at 50.0 µM unless noted
Summary of the method: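 Mutant yeast (mec2-1) grown with compound; growth inhibition relative to vehicle control reported.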

[3] = NCI Yeast Anticancer Drug Screen. Data for the sgs1 mgt1 strain (AID 161);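 note: 0% = growth of cultures given vehicle only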; conditions: S. cerevisiae sgs1 mgt1 strain, hits give high values; at 50.0 µM unless noted
Summary of the method: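 Growth of a repair-deficient yeast mutant was monitored after compound treatment and expressed as inhibition relative to vehicle-treated cultures.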

[4] = NCI Yeast Anticancer Drug Screen. Data for the cln2 rad14 strain (AID 165);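 note: 0% = growth equal to vehicle treated cultures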; conditions: S. cerevisiae cln2 rad14 strain, hits give high values; at 50.0 µM unless noted
Summary of the method: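 Readout is yeast growth inhibition versus vehicle-treated controls, using a strain with cln2 and rad14 alterations exposed to compound.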

[5] = NCI Yeast Anticancer Drug Screen. Data for the bub3 strain (AID 167); conditions: S. cerevisiae bub3 mutant strain, hits give high values; at 50.0 µM unless noted
Summary of the method: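 Yeast carrying a defined mutation is treated with each compound, and growth is compared with that of vehicle-exposed cells to give inhibition.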

[6] = NCI Yeast Anticancer Drug Screen. Data for the mlh1 rad18 strain (AID 175); conditions: S. cerevisiae mlh1 rad18 strain growth inhibition, hits give high values; at 50.0 µM unless noted
Summary of the method: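 Genetically defined yeast (DNA repair-deficient) exposed to compounds; growth inhibition determined relative to vehicle.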

Measured: growth inhibition

OC(CCN1CC2CCC(CC2)C1)(Cc1ccccc1)c1cccs1 (stereo not given)
inactive: [1] 6.75% | [2] 2.7% | [3] 21.1% | [4] 11.2% | [5] 17.1% | [6] 32.5%

O=C1NC2OCC(O)C(O)C2O1 (stereo not given)
inactive: [1] 4.6% | [2] 10.1% | [3] -4.15% | [4] 12.4% | [5] 22.4% | [6] 6.45%

FC(F)(F)COP1(OCC(F)(F)F)=NP(OCC(F)(F)F)(OCC(F)(F)F)=NP(OCC(F)(F)F)(OCC(F)(F)F)=N1
inactive: [1] -1.2% | [2] 14.3% | [3] -5.15% | [4] -4.55% | [5] -3.45% | [6] 6.8%

CCC(C(=O)O)C(=O)O.[NH2-].[NH2-].[Pt+2]
inactive: [1] 11.8% | [2] -6.6% | [3] -11.1% | [4] 14.1% | [5] -9.55% | [6] 2.4%

CN(C)CC1(C)CC/C(=C\c2ccc3c(c2)OCO3)C1=O (stereo not given)
inactive: [1] 58.4% | [2] 30.4% | [3] 45% | [4] 51.9% | [5] 29.9% | [6] 56%

Cn1c2ccc3cc2c(=S)c2cc(ccc21)OCCOCCOCCOCCOCCO3
inactive: [1] 32.1% | [2] -16% | [3] 0.65% | [4] -17% | [5] -13.3% | [6] 9.85%

c1ccc(N=C(Nc2ccccn2)Nc2ccccn2)nc1
inactive: [1] 5.15% | [2] -7.2% | [3] 1.1% | [4] -34% | [5] -14.7% | [6] -25.1%

Cc1ccc(S(=O)(=O)OCCN(CCOS(=O)(=O)c2ccc(C)cc2)c2cccc([N+](=O)[O-])c2)cc1
inactive: [1] 22.9% | [2] 8.85% | [3] 7.85% | [4] 22.4% | [5] -0.3% | [6] 21.4%

Cn1nnn(Cc2ccccc2)/c1=N/C(=S)Nc1ccccc1
inactive: [1] -11.6% | [2] -6.75% | [3] -4.05% | [4] -7.45% | [5] 3.1% | [6] -21.4%

C=C1CC[C@](C)(O)[C@@]2(C)CC[C@H]3C(=C(C)C)C(=O)C[C@]3(C)C[C@H]12
inactive: [1] 12.1% | [2] 5.45% | [3] 10.2% | [4] 18.5% | [5] 1.7% | [6] 23.8%

Nc1c(Cl)ncnc1Nc1ccc(CCO)cc1
inactive: [1] -3.6% | [2] -9.25% | [3] 22.6% | [4] -60.3% | [5] -4.4% | [6] -8.75%

Cn1c2c(c(=O)c3ccccc31)CC(O)C(C)(C)O2 (stereo not given)
inactive: [1] -23.6% | [2] -35.7% | [3] -6.4% | [4] 6% | [5] 3.35% | [6] -2.65%

COCc1cccc2ccnc(COC)c12
inactive: [1] -8.2% | [2] 2.45% | [3] 5.95% | [4] 9.4% | [5] -8.35% | [6] 5.25%

C[N+](C)(C)CC1CCC/C1=N\OC(=O)c1ccccc1 (stereo not given)
inactive: [1] -17.8% | [2] 1.85% | [3] 11.8% | [4] 12.8% | [5] 14.2% | [6] -2.7%

CC(N)(CC(O)(C(F)(F)Cl)C(F)(F)Cl)C(=O)O (stereo not given)
inactive: [1] -48.1% | [2] -37.7% | [3] -33.4% | [4] -9.25% | [5] -13.7% | [6] -28.8%

C(=Nc1ccc(N=Cc2ccco2)cc1)c1ccco1
inactive: [1] 10.8% | [2] 2.3% | [3] 0.5% | [4] -8.1% | [5] -8.5% | [6] 7.35%

Cc1[nH]n(-c2ccc(Cl)cc2)c(=O)c1N=Nc1cccc(C(F)(F)F)c1
inactive: [1] 21.8% | [2] 2.05% | [3] 2.1% | [4] 7.45% | [5] -2.05% | [6] 2%

CCC[n+]1nc2ccccc2c(=Nc2ccccc2[N+](=O)[O-])[n-]1
inactive: [1] 8.65% | [2] 8.75% | [3] 2.75% | [4] 7.8% | [5] 12.3% | [6] 2.45%

O=S(=O)(c1ccc(Cl)cc1)S(=O)(=O)c1ccc(Cl)cc1
inactive: [1] 18.8% | [2] 8.5% | [3] 8.6% | [4] -18.4% | [5] 4.5% | [6] 10.4%

Fc1ccc(/C=C2/c3cc(Cl)ccc3-c3c(Cl)cc(Cl)cc32)cc1
inactive: [1] 44.6% | [2] 3.25% | [3] 15.7% | [4] -5.1% | [5] -3.5% | [6] 5.5%
